# Results published in PubChem BioAssay (NCATS).
# Records with an inconclusive call do not appear. The source made the active and inactive calls. Calls come from the whole dose curve; as a rule, active = well fitted cell-killing curve with a large enough effect; inconclusive = small, poorly fitted or top-dose-only effect, or effect the other way; inactive = no such curve, though single readings can be large or run the other way.
# Assay: qHTS assay to identify small molecule inhibitors of chordoma cells - UCH-1 (AID 1259355); note: nearly all actives have a fitted effect of over 55% in size
# Conditions: UCH-1 chordoma viability, CellTiter-Glo, 48 h, combination; series mostly up to 46.1 µM; activity, negative = inhibition: at the top concentration
# Text: NIH Chemical Genomics Center [NCGC]
# Chordoma is a rare and slow growing tumor that can occur anywhere along the spine, from the base of the skull to the tailbone. Current treatment options for chordoma is surgery and radiation therapy for those who are not candidates for surgery. But chordomas tend to return in the same location or surrounding areas of the original tumor after surgery and/or radiation. Chemotherapy can slow down the progression of the tumor. As chordoma is slow growing, the general cytotoxic agents that kill fast growing cells are ineffective, and some patients have been reported to respond to molecularly targeted drugs.
# NCATS Pharmaceutical Collection (NPC) containing approximately 3000 clinically approved and investigational drugs were used to screen at 15 concentrations in a chordoma cell lines, UCH-1, to identify small molecule compounds that can inhibit chordoma cell growth.
# NCGC Assay Protocol Summary:
# Human chordoma cell line UCH-1 was dispensed at 800 per well in 4uL of culture medium into white solid bottom 1536-well plates (Corning Life Sciences, Corning, NY) using a Multidrop Combi (Thermo Scientific, Waltham, MA) dispenser. The assay plates were incubated at 37 C and 5% CO2 for an overnight, and then 23nL of compounds dissolved in DMSO and positive control were transferred using a Pintool station (Wako, San Diego, CA). Compound treatment was followed by the addition of 1uL of the combination compounds (1uM Auranofin, 500nM each of Camptothecin, Doxorubicin, Rubitecan, and Topotecan) and assay medium to each well of the assay plates using Flying Reagent Dispenser (FRD, Aurora Discovery, San Diego, CA). The assay plates were incubated at 37 C and 5% CO2 for 48hr. Then 5uL of CellTiter-Glo reagent (Promega Corporation, Madison, WI) was added to each well of the assay plates using FRD. After 30min incubation at room temperature, the luminescence signal was quantified using a ViewLux plate reader (PerkinElmer, Shelton, CT).
# % is set by controls: 0 for no effect and ±100 for the full control effect; potency is the fitted concentration of half-maximal effect.
SMILES,"activity, negative = inhibition",Potency
CCOC(=O)/C=C(C)/C=C/C[C@@H](C)CCCC(C)C,"-7.84% [at 46.1 µM, with auranofin plus four topoisomerase inhibitors] (inactive)",–
OC[C@@H](O)[C@H]1O[C@@H]2O[C@H](C(Cl)(Cl)Cl)O[C@@H]2[C@H]1O,"-6.52% [at 46.1 µM, with auranofin plus four topoisomerase inhibitors] (inactive)",–
N#CC(C#N)=Cc1cc(O)c(O)c(O)c1,1.05% (inactive),–
COC([CH2][Hg])CNC(=O)c1ccccc1OCC(=O)O (stereo not given),-1.38% (inactive),–
[S]=[Sb](=[S])[S][Sb](=[S])=[S],"-7.5% [at 46.1 µM, with auranofin plus four topoisomerase inhibitors] (inactive)",–
[O]=[Cd],"-15.6% [at 46.1 µM, with auranofin plus four topoisomerase inhibitors] (inactive)",–
S=C=S,"-2.36% [at 46.1 µM, with auranofin plus four topoisomerase inhibitors] (inactive)",–
CC[C@H](C)[C@H]1O[C@]2(C=C[C@@H]1C)C[C@@H]1C[C@@H](C/C=C(\C)[C@@H](O[C@H]3C[C@H](OC)[C@@H](O[C@H]4C[C@H](OC)[C@@H](O)[C@H](C)O4)[C@H](C)O3)[C@@H](C)/C=C/C=C3\CO[C@@H]4[C@H](O)C(C)=C[C@@H](C(=O)O1)[C@]34O)O2,19.9% (inactive),–
O=C1OC2(c3cc(Br)c(O)cc3Oc3c2cc(Br)c(O)[c]3[Hg])c2ccccc21 (stereo not given),"-34.9% [at 20.6 µM, with auranofin plus four topoisomerase inhibitors] (inactive)",–
CC1(C)S[C@@H]2[C@H](N)C(=O)N2[C@H]1C(=O)O,"-14.2% [at 20.6 µM, with auranofin plus four topoisomerase inhibitors] (inactive)",–
C[C@]12C=CC(=O)C=C1CC[C@@H]1[C@@H]2CC[C@]2(C)OC(=O)CC[C@@H]12,-20.9% (inactive),–
OC[C@@H](O)[C@H]1O[C@@H]2O[C@@H](C(Cl)(Cl)Cl)O[C@@H]2[C@H]1O,"-3.26% [at 46.1 µM, with auranofin plus four topoisomerase inhibitors] (inactive)",–
ClC1=C(Cl)[C@]2(Cl)[C@@H]3[C@H]4C[C@H]([C@@H]5O[C@H]45)[C@@H]3[C@@]1(Cl)C2(Cl)Cl,"0.767% [at 46.1 µM, with auranofin plus four topoisomerase inhibitors] (inactive)",–
COCC(C)N(C(=O)CCl)c1c(C)csc1C (stereo not given),"-6.08% [at 46.1 µM, with auranofin plus four topoisomerase inhibitors] (inactive)",–
ClC=C(Cl)Cl,"-3.58% [at 46.1 µM, with auranofin plus four topoisomerase inhibitors] (inactive)",–
COc1ccc2c3c1O[C@H]1C(=O)CC[C@H]4[C@@H](C2)N(C)CC[C@]314,-0.498% (inactive),–
CO[C@H]1[C@@H](O)C[C@H](O[C@H]2[C@@H](O)C[C@H](O[C@H]3[C@@H](O)C[C@H](O[C@H]4CC[C@@]5(C)[C@H](CC[C@@H]6[C@@H]5C[C@@H](O)[C@]5(C)[C@@H](C7=CC(=O)OC7)CC[C@]65O)C4)O[C@@H]3C)O[C@@H]2C)O[C@@H]1C,–,0.355 µM [with auranofin plus four topoisomerase inhibitors] (active)
CCN1C[C@]2(COC)[C@H](O)C[C@H](OC)[C@@]34[C@@H]5C[C@@]6(O)[C@H](OC(=O)c7ccccc7)[C@@H]5[C@@](OC(C)=O)([C@@H]([C@H](OC)[C@H]23)[C@@H]14)[C@@H](O)[C@@H]6OC,"3.18% [at 46.1 µM, with auranofin plus four topoisomerase inhibitors] (inactive)",–
C[C@H]1CC[C@]2(NC1)O[C@H]1C[C@H]3[C@@H]4CC[C@H]5C[C@@H](O)CC[C@]5(C)[C@H]4CC[C@]3(C)[C@H]1[C@@H]2C,"-9.99% [at 46.1 µM, with auranofin plus four topoisomerase inhibitors] (inactive)",–
O=[N+]([O-])c1ccccc1,12.3% (inactive),–

SMILES,"activity, negative = inhibition",Potency
C=CCN=C=S,"-13.9% [at 46.1 µM, with auranofin plus four topoisomerase inhibitors] (inactive)",–
OC(c1ccccc1)(c1ccccc1)C1CN2CCC1CC2 (stereo not given),"-14.9% [at 46.1 µM, with auranofin plus four topoisomerase inhibitors] (inactive)",–
CC(=O)O[C@H]1CC[C@@]2(C)C(=CC[C@@H]3[C@@H]2CC[C@]2(C)C(=O)CC[C@@H]32)C1,-5.9% [at 20.6 µM] (inactive),–
CCNC1(c2cccs2)CCCCC1=O (stereo not given),-1.07% [at 20.6 µM] (inactive),–
CC1CCC(C(C)C)C(OC(=O)c2ccccc2N)C1 (stereo not given),-20.8% (inactive),–
CN1C2CCC1CC(OC(c1ccccc1)c1ccc(Cl)cc1)C2 (stereo not given),"-29.1% [at 46.1 µM, with auranofin plus four topoisomerase inhibitors] (inactive)",–
Cc1cc(C)cc(C(=O)OC2C[C@H]3CC[C@@H](C2)N3C)c1 (stereo not given in full),-5.33% (inactive),–
CC(C)(O)[C@@H]1[C@H]2OC(=O)[C@@H]1[C@]1(O)C[C@H]3O[C@]34C(=O)O[C@H]2[C@]14C,1.8% (inactive),–
CCCC(C)(COC(N)=O)COC(=O)NC1CC1 (stereo not given),-3.06% (inactive),–
C[N+]1([O-])[C@@H]2CC[C@H]1CC(OC(=O)C(CO)c1ccccc1)C2 (stereo not given in full),"-15.1% [at 20.6 µM, with auranofin plus four topoisomerase inhibitors] (inactive)",–
C[C@]12CC[C@H]3[C@@H](CC[C@@]45O[C@@H]4C(O)=C(C#N)C[C@]35C)[C@@H]1CC[C@@H]2O,-4.22% (inactive),–
O=C1CN(O)C(c2ccccc2)=c2cc(Cl)ccc2=N1,-3.44% (inactive),–
C/C(=C\c1csc(C)n1)[C@@H]1C[C@@H]2O[C@]2(C)CCC[C@H](C)[C@H](O)[C@@H](C)C(=O)C(C)(C)[C@@H](O)CC(=O)O1,-24.5% (inactive),–
CCCCCCCCOC(=O)c1ccccc1C(=O)OCCCCCCCC,3.81% (inactive),–
O=C1C2CC=CCC2C(=O)N1SC(Cl)(Cl)Cl (stereo not given),–,12.6 µM (active)
CN(C)CCCCCCN(C)C (tested in a mixture with another compound),-1.37% (inactive),–
[H+].[H+].[Hg+2].[O-]B([O-])[O-].[c-]1ccccc1,–,8.91 µM (active)
CN[C@H]1C[C@@H](N)[C@H](O)[C@@H](O[C@@H]2O[C@H](CO)[C@H](O)[C@@H]3OC4(O[C@H]23)O[C@H](C(N)CO)[C@H](O)[C@H](O)[C@H]4O)[C@@H]1O (stereo not given in full),-22.9% (inactive),–
CC(C)CCC(=O)O[C@H]1CC[C@H]2[C@@H]3CCC4=CC(=O)CC[C@]4(C)[C@H]3CC[C@]12C,-8.15% (inactive),–
CC(C)(C)c1cc(O)ccc1O,–,inactive
